Experimental data reported in PubChem BioAssay (NCATS).
Inconclusive results are not listed. Active and inactive are the calls of the source. The call rests on the fitted dose curve; in most records, active means well fitted activation curve with a large enough effect; inconclusive means small, poorly fitted or top-dose-only effect; inactive means no such curve, though single readings can be large or run the other way.
Potency means the concentration at half of the fitted maximal effect.

Each compound was assayed against Cellular tumor antigen p53 (Homo sapiens) (UniProt P04637) (assay: Primary qHTS for small molecule compounds that upregulate eGFP-tagged delta133p53alpha (in N-terminal) cells. (AID 2060322; further: nearly all actives have a fitted effect of over 75% in size;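 on activation: cells pre-induced with doxycycline then dosed without doxycycline; series mostly up to about 56 µM; 0% = DMSO vehicle and 100% = reference activator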)). Details: NCI-H358 eGFP-delta133p53alpha fluorescence, 24 h; activation: active compounds read high.
Chain of Cellular tumor antigen p53 (Homo sapiens) (P04637 whole entry, looked up): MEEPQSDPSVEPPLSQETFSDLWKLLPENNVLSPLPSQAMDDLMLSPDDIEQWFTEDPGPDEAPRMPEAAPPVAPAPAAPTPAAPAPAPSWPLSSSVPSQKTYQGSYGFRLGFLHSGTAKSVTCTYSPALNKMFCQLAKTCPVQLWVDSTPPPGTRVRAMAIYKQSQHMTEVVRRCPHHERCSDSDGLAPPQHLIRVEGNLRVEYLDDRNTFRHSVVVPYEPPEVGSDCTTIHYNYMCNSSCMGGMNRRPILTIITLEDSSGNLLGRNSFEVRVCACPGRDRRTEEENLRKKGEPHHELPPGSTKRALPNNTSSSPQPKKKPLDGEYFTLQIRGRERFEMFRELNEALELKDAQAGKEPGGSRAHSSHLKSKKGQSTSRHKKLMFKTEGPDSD
Procedure, shortened: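 NCI-H358 cells pre-induced 24 h with 10 ng/ml doxycycline for eGFP-delta133p53alpha, plated dox-free and exposed 24 h at 37C to titrated compounds. Fixed, Hoechst-stained; gated GFP peak intensity by laser scanning cytometry, normalized to DMSO (0%) and 57.5 uM 5-azacytidine (100%).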
`OC(c1ccccc1)(c1ccccc1)C1CCNCC1` was tested, and the activation was -13.4% (inactive). `Oc1cc(Cl)ccc1Oc1ccc(Cl)cc1Cl` was tested, and the Potency was 51.4 µM (active). With `CC(C)(C)C(O)C(Oc1ccc(Cl)cc1)n1cncn1` (centres undefined) the activation was 10.7% (inactive). `C[C@]12CCC(=O)C=C1CC[C@@H]1[C@H]3CC[C@](C)(O)[C@@]3(C)CC[C@@H]12` was tested, and the Potency was 50.9 µM (active). With `O=C(Nc1ccc(Br)cc1)c1cc(Br)cc(Br)c1O` the activation was 29.9% (inactive). In the case of `O=C(O)c1ccc2[nH]cc(CCCCN3CC=C(c4ccccc4)CC3)c2c1`, the activation was -5.08% (inactive). With `CC(C)(C)[C@]1(O)C[C@@H]2OC(=O)C[C@@]23C(=O)O[C@@H]2OC(=O)[C@H](O)C213` (some centres undefined) the activation was 7.05% (inactive). With `Nc1ccccc1C(=O)OCC(O)CO` (centres undefined) the activation was -5.02% (inactive). In the case of `C1CCC(NC2CCCCC2)CC1`, the activation was 7.53% (inactive). `CC[C@H]1C=CC=CC[C@@H](C)[C@H](O)[C@@](C)(O)C(=O)[C@@H](C)[C@H](O)[C@@H](C)C(=O)[C@@H](C)[C@H](O)[C@@H](C)C=CC(=O)O[C@@H]2[C@@H](C)[C@H](CC1)O[C@]1(CC[C@H](C)[C@H](C[C@@H](C)O)O1)[C@H]2C` was tested, and the activation was 11.3% (inactive). For `CCOP(=S)(OCC)O/N=C(\C#N)c1ccccc1`, the activation was -18.6% (inactive). For `CNC(C)(C)Cc1ccccc1`, the activation was -3.35% (inactive). In the case of `CCC(=O)O[C@H]1CC[C@H]2[C@@H]3CCC4=CC(=O)CC[C@]4(C)[C@H]3CC[C@]12C`, the activation was -0.565% (inactive). For `COc1ccc2c3c1O[C@H]1[C@H](O)CC[C@H]4[C@@H](C2)N(C)CC[C@@]341`, the activation was 16.4% (inactive).
